About 7,900 targets were measured; listed, in parts, are those with a hit and a random draw of the rest. About 0.6% of all pairs of compound and target were hits.
Tests used:
Experiment in all cases: log2 fold change, soluble protein after heating vs DMSO (PISA); higher = thermal stabilisation; K562 cells, 10 uM, 30 min; active = over 0.2 and 3.5 SD of the protein, either way, in both replicates (recomputed)
bafetinib = compound: Cc1ccc(NC(=O)c2ccc(CN3CC[C@H](N(C)C)C3)c(C(F)(F)F)c2)cc1Nc1nccc(-c2cncnc2)n1 [bafetinib]
In short: (§1)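 Soluble protein was quantified by TMTpro 16plex LC-MS/MS after channel sums were equalised. It was obtained as the supernatant after 21,000xg for 90 min from pooled aliquots of K562 cells (2×10^6 cells/mL, 10 μM compound, 30 min) heated for 3 min across 48°C-58°C and extracted in PBS with 0.5% NP-40 at 4°C. Thermal stability values are relative to control samples and come from duplicates. They are given as log2 fold changes.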

[1] = compound: Cc1cccc(CC(=O)N2CCc3c2ccc(-c2cn(C)c4ncnc(N)c24)c3F)n1
In short: as §1

nilotinib = compound: Cc1cn(-c2cc(NC(=O)c3ccc(C)c(Nc4nccc(-c5cccnc5)n4)c3)cc(C(F)(F)F)c2)cn1 [nilotinib]
In short: as §1

[2] = compound: Cc1nc(Nc2n[nH]c3c2CN(C(=O)N[C@H](CN(C)C)c2ccccc2)C3(C)C)c2sccc2n1
In short: as §1

dasatinib = compound: Cc1nc(Nc2ncc(C(=O)Nc3c(C)cccc3Cl)s2)cc(N2CCN(CCO)CC2)n1 [dasatinib]
In short: as §1

[3] = compound: Cc1ncc(-c2ccnc(Nc3ccc(S(C)(=O)=O)cc3)n2)n1C(C)C
In short: as §1

[4] = compound: Cn1cc(-c2ccc3c(c2)CCN3C(=O)Cc2cccc(C(F)(F)F)c2)c2c(N)ncnc21
In short: as §1

[5] = compound: Cn1cc(-c2ccc3nnc(C(F)(F)c4ccc5ncccc5c4)n3n2)cn1
In short: as §1

tipifarnib = compound: Cn1cncc1[C@@](N)(c1ccc(Cl)cc1)c1ccc2c(c1)c(-c1cccc(Cl)c1)cc(=O)n2C [tipifarnib]
In short: as §1

mubritinib = compound: FC(F)(F)c1ccc(/C=C/c2nc(COc3ccc(CCCCn4ccnn4)cc3)co2)cc1 [mubritinib]
In short: as §1

[6] = compound: NC(=O)Nc1cc(-c2cccc(F)c2)sc1C(=O)N[C@H]1CCCNC1
In short: as §1

[7] = compound: NC(=O)c1cnc(N[C@@H]2CCCC[C@@H]2N)nc1Nc1cccc(-n2nccn2)c1
In short: as §1

[8] = compound: NC1(c2ccc(-c3nc4ccn5c(=O)[nH]nc5c4cc3-c3ccccc3)cc2)CCC1
In short: as §1

[9] = compound: NCC(=O)Nc1ccc(-n2nc(C(F)(F)F)cc2-c2ccc3c(ccc4ccccc43)c2)cc1
In short: as §1

entinostat = compound: Nc1ccccc1NC(=O)c1ccc(CNC(=O)OCc2cccnc2)cc1 [entinostat]
In short: as §1

vorinostat = compound: O=C(CCCCCCC(=O)Nc1ccccc1)NO [vorinostat]
In short: as §1

citarinostat = compound: O=C(CCCCCCNC(=O)c1cnc(N(c2ccccc2)c2ccccc2Cl)nc1)NO [citarinostat]
In short: as §1

silmitasertib = compound: O=C(O)c1ccc2c(c1)nc(Nc1cccc(Cl)c1)c1ccncc12 [silmitasertib]
In short: as §1

[10] = compound: O=C1NC(=O)C(c2cnc3ccccn23)=C1c1cn2c3c(cc(F)cc13)CN(C(=O)N1CCCCC1)CC2
In short: as §1

[11] = compound: c1cc(OCCN2CCCCC2)cc(-c2n[nH]c3ccc(-c4nnc[nH]4)cc23)c1
In short: as §1

Measured: log2 fold change

CWC27 (UniProt Q6UX04)
Sequence of UniProt Q6UX04 (Q6UX04 whole entry, looked up): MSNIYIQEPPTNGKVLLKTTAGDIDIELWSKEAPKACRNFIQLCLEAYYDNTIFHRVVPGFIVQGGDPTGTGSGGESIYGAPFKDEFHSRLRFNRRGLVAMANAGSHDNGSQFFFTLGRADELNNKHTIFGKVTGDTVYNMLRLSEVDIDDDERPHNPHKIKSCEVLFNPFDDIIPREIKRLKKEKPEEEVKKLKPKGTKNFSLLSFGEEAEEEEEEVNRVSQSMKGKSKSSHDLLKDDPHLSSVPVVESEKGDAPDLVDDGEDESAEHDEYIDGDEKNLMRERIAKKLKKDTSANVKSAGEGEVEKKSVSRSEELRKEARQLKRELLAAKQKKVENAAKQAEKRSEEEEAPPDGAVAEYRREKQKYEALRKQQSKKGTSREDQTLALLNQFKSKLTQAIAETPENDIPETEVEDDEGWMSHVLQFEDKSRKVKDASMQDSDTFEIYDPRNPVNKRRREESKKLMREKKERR
inactive: bafetinib -0.147 | [1] -0.059 | nilotinib -0.058 | [2] -0.094 | dasatinib -0.087 | [3] 0.132 | [4] 0.056 | [5] 0.022 | tipifarnib -0.146 | mubritinib 0.109 | [6] -0.062 | [7] 0.016 | [8] -0.142 | [9] -0.103 | entinostat 0.113 | vorinostat 0.062 | citarinostat 0.089 | silmitasertib 0.062 | [10] -0.092 | [11] 0.026

CTSH (UniProt P09668)
Sequence of UniProt P09668 (P09668 whole entry, looked up): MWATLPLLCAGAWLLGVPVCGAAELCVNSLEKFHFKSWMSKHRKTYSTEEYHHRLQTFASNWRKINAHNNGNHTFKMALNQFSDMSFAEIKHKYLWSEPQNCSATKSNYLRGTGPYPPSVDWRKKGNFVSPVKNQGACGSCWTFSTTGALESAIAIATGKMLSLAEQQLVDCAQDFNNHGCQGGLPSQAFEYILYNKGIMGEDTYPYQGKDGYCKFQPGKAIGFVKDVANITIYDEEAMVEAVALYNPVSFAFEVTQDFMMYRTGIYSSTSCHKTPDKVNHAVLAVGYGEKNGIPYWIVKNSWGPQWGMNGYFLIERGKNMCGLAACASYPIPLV
inactive: bafetinib -0.071 | [1] -0.034 | nilotinib 0.166 | [2] 0.03 | dasatinib 0.084 | [3] -0.041 | [4] 0.055 | [5] 0.056 | tipifarnib 0.09 | mubritinib -0.063 | [6] 0.012 | [7] 0.029 | [8] 0.032 | [9] 0.04 | entinostat -0.002 | vorinostat -0.01 | citarinostat -0.02 | silmitasertib 0.005 | [10] 0.022 | [11] 0.197

EIF4G1 isoform 8 (UniProt Q04637)
Sequence of UniProt Q04637 (Q04637 whole entry, looked up): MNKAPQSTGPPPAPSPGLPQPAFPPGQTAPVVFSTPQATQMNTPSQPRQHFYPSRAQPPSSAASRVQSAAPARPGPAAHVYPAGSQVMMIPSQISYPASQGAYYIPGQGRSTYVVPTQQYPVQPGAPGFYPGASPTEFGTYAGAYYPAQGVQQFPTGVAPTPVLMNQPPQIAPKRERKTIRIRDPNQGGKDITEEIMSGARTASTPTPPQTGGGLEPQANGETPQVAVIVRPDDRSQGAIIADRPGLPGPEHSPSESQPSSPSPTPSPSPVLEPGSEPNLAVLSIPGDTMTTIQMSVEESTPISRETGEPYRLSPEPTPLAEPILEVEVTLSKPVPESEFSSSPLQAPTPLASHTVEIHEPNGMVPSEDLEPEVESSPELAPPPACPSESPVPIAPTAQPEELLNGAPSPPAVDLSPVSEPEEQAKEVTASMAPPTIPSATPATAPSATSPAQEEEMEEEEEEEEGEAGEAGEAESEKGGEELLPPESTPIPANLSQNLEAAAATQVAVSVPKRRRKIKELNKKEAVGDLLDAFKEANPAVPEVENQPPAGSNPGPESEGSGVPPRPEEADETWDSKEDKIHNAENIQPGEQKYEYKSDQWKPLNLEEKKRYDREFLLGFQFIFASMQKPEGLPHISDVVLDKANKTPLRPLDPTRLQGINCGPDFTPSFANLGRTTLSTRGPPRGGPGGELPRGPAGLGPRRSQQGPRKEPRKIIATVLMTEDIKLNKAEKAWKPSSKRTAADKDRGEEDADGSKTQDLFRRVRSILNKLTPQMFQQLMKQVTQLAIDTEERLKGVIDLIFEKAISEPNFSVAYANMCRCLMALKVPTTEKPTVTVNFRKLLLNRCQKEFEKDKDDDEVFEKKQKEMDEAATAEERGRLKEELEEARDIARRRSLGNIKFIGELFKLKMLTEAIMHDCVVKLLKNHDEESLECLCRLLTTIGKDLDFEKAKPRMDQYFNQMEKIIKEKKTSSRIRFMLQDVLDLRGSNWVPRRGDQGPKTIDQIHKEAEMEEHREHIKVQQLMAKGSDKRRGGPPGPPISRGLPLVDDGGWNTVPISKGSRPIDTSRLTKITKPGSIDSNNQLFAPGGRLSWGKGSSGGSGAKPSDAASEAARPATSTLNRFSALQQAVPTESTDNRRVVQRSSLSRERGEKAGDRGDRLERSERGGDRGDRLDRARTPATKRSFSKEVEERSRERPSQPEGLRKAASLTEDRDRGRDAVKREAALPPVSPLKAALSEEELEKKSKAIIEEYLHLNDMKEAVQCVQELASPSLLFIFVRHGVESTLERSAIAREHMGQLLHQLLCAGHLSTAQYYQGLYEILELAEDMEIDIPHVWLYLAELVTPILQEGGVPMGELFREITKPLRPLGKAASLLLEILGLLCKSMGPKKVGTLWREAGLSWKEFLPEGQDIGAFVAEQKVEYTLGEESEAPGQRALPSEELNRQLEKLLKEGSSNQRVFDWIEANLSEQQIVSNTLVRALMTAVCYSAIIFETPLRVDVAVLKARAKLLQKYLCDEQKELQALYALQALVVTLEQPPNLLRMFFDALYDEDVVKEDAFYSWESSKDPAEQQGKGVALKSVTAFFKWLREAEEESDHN
inactive: bafetinib -0.002 | [1] 0.046 | nilotinib -0.223 | [2] -0.11 | dasatinib -0.157 | [3] -0.17 | [4] -0.155 | [5] -0.117 | tipifarnib -0.083 | mubritinib -0.071 | [6] -0.104 | [7] -0.273 | [8] -0.154 | [9] -0.106 | entinostat 0.185 | vorinostat 0.116 | citarinostat 0.058 | silmitasertib -0.045 | [10] 0.194 | [11] -0.269

ETNK1 (UniProt Q9HBU6)
Sequence of UniProt Q9HBU6 (Q9HBU6 whole entry, looked up): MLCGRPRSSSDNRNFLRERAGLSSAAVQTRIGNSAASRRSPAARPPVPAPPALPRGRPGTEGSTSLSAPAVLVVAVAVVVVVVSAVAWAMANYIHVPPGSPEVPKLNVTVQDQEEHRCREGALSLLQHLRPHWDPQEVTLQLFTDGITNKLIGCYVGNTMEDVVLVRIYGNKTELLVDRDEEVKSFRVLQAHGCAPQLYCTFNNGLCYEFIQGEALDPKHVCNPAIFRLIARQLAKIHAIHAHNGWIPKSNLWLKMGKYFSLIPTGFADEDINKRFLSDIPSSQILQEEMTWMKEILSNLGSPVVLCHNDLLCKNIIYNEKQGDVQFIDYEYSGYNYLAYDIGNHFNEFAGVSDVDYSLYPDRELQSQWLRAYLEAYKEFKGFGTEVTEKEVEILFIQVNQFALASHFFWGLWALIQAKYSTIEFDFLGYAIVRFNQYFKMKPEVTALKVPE
inactive: bafetinib -0.042 | [1] 0.037 | nilotinib -0.043 | [2] 0.08 | dasatinib -0.07 | [3] 0.06 | [4] 0.026 | [5] 0.008 | tipifarnib -0.183 | mubritinib 0.036 | [7] 0.011 | [8] -0.144 | [9] -0.057 | entinostat 0.089 | vorinostat -0.01 | citarinostat 0.019 | silmitasertib 0.041 | [10] 0.208 | [11] -0.084
active: [6] 0.25

DLD (UniProt P09622)
Sequence of UniProt P09622 (P09622 whole entry, looked up): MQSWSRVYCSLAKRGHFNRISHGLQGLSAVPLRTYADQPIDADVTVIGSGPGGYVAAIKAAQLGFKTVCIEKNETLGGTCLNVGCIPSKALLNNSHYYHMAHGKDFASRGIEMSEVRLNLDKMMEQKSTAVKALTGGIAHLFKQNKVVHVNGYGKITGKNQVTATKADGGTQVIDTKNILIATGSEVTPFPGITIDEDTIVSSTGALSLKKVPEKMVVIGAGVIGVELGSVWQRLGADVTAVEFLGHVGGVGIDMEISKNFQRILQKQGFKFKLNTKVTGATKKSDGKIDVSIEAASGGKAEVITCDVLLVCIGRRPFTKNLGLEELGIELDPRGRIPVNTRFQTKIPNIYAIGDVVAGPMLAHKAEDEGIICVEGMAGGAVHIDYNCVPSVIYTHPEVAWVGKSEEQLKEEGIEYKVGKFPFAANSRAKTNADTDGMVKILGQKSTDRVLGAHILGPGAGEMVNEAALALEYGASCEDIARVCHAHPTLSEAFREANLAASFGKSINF
inactive: bafetinib -0.028 | [1] -0.042 | nilotinib 0.034 | [2] -0.018 | dasatinib -0.025 | [3] -0.066 | [4] -0.04 | [5] 0.015 | tipifarnib -0.008 | [6] 0.003 | [7] 0.007 | [8] -0.088 | [9] 0.033 | entinostat -0.013 | vorinostat -0.02 | citarinostat 0.011 | silmitasertib -0.042 | [10] -0.004 | [11] -0.093
active: mubritinib -0.429

EFL1 (UniProt Q7Z2Z2)
inactive: bafetinib -0.043 | [1] -0.014 | nilotinib -0.147 | [2] -0.052 | dasatinib -0.077 | [3] 0.003 | [4] 0.021 | [5] 0.028 | tipifarnib -0.026 | mubritinib -0.109 | [6] 0.001 | [7] -0.023 | [8] -0.106 | [9] -0.026 | entinostat 0.025 | vorinostat 0.071 | citarinostat 0.047 | silmitasertib 0.017 | [10] -0.025 | [11] -0.023

EXOC7 (UniProt Q9UPT5)
Sequence of UniProt Q9UPT5 (Q9UPT5 whole entry, looked up): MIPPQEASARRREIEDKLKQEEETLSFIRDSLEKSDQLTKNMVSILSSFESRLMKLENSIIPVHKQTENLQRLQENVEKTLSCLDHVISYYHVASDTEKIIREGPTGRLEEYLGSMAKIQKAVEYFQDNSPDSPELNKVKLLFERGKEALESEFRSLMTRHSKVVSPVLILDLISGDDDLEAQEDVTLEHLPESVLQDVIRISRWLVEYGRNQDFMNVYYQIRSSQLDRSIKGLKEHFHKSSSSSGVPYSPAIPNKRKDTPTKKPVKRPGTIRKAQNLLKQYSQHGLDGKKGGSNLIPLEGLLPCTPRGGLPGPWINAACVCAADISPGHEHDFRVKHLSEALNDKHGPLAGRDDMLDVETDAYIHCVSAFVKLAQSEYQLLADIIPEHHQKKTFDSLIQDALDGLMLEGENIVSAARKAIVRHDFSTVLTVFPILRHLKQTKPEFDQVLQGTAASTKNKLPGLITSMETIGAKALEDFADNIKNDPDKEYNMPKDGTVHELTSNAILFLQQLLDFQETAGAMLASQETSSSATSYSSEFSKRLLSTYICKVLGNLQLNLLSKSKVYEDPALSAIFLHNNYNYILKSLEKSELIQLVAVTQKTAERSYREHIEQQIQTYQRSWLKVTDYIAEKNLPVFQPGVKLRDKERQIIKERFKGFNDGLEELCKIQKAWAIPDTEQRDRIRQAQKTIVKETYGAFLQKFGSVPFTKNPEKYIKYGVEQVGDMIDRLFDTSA
inactive: bafetinib -0.026 | [1] 0.014 | nilotinib -0.046 | [2] -0.139 | dasatinib -0.234 | [3] -0.035 | [4] 0.002 | [5] 0 | tipifarnib -0.089 | mubritinib -0.011 | [6] 0.009 | [7] -0.142 | [8] -0.223 | [9] -0.022 | entinostat 0.04 | vorinostat 0.09 | citarinostat 0.077 | silmitasertib 0.052 | [10] 0.028 | [11] -0.012

DUS3L (UniProt Q96G46)
Sequence of UniProt Q96G46 (Q96G46 whole entry, looked up): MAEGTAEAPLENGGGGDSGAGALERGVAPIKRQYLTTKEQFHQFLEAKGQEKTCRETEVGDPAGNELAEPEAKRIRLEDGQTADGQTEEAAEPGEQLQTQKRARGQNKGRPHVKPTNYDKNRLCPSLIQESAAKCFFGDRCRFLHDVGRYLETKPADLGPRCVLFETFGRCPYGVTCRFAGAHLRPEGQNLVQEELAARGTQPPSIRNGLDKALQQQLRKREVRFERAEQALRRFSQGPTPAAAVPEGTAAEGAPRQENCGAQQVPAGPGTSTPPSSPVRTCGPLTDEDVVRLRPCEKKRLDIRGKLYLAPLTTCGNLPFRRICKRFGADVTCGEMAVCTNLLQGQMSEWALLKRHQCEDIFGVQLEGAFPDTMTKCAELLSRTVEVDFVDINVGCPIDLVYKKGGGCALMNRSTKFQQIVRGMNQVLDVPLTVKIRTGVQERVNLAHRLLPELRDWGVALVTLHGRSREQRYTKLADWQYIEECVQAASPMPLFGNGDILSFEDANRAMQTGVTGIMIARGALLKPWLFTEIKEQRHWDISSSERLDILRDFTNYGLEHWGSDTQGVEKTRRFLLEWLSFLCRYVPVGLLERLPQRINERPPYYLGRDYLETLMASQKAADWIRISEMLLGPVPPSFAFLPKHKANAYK
inactive: bafetinib -0.041 | [1] -0.02 | nilotinib -0.073 | [2] -0.059 | dasatinib -0.005 | [3] 0.021 | [4] -0.064 | [5] -0.017 | tipifarnib 0.053 | mubritinib -0.115 | [6] 0.113 | [7] -0.012 | [8] 0.194 | [9] 0.003 | entinostat 0.003 | vorinostat 0.093 | citarinostat 0.058 | silmitasertib 0.112 | [10] -0.176 | [11] -0.029
